Source: PubChem BioAssay AID435005 (Broad Institute, 2010)
Screen size: about 300,000 compounds; about 2,400 (0.8%) were called active. Only a selection was taken, and actives are over-represented in it overall. A number with no mark means an inactive call.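 How the source made its calls: active means Every replicate reaches about 75%, or at least half do and their mean reaches it too (limit read from the data); inconclusive means At least half of replicates reach the limit but their mean does not; inactive means Under half of replicates reach the limit.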

assay: inhibitors of cytokine-induced beta cell apoptosis, primary screen, luminescence (AID 435005); conditions: INS-1E cytokine-induced death, ATP luminescence, 48 h; stronger effect = higher value; percent of positive-control rescue, neutral wells zero; concentration not given here;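 further: 0% = cytokine-treated negative control wells and 100% = positive control rescue; higher means more ATP so stronger rescue from cytokine killing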

Structure (SMILES) | protection from apoptosis
N#Cc1cc([N+](=O)[O-])ccc1NC(=O)COC(=O)c1cnccn1 | -1.22%
O=C(Nc1cccc(S(=O)(=O)N2CCCC2)c1)c1cncc(Br)c1 | -6.13%
OCCNc1nc(Nc2ccc(Cl)c(Cl)c2)nc2ccccc12 | 89.8% (active)
O=C(COC(=O)c1n[nH]c2ccccc12)Nc1ccccc1Br | 2.52%
COc1c(O)ccc2c1CN1CCc3cc4c(cc3C1C2)OCO4 (configuration not stated) | -2.11%
Cc1ccc(-c2c[n+](CC(=O)Nc3ccccc3)c3n2CCC3)cc1 | -4.97%
CC(=O)c1ccc(NC(=O)CSc2nc3ccccc3c(=O)n2CCCN2CCOCC2)cc1 | -12.1%
C#CCOCCOCCOCCNc1nc(N2CCN(C(=O)[C@H](CO)n3cc([C@@H](N)C(C)C)nn3)CC2)nc(N2CCN(C(=O)[C@H](CCC(=O)O)n3cc([C@@H](N)[C@H](C)CC)nn3)CC2)n1 | -6.94%
Cc1ccc(Oc2nc(-c3ccccn3)nc3ccccc23)cc1 | 101% (active)
CCCCCCCCn1c2c(c(=N)c3c1CCC3)CCCC2 | 99.8% (active)
CCOc1ccc(NS(=O)(=O)c2ccc(Cl)c(C(=O)N(C)Cc3cccnc3)c2)cc1 | 5.11%
Cc1ccc(-c2nn(-c3ccccc3)cc2/C=C/C(=O)Nc2cccc(S(N)(=O)=O)c2)cc1 | 120% (active)
Cc1cccc(C(=O)N[C@H](C(=O)NCc2cccs2)C(C)C)c1 | 3.35%
O=C1NC(Cc2ccc(O)cc2)c2nc3ccc(Cl)cc3c(=O)n2-c2ccccc21 (configuration not stated) | -3.47%
O=C(CSc1ccccc1)Nc1cccc(S(=O)(=O)N2CCCCC2)c1 | -5.41%
COc1cccc(/C=N/NC(=O)c2[nH]nc3c2CCc2ccccc2-3)c1O | 82.2% (active)
CCC(CO)Oc1cc(NC(=O)c2ccc(Cl)cc2)c2ncn(C(C)C)c2c1 (configuration not stated) | 2.88%
COc1ccccc1OCCNC(=O)C(CCSC)NC(=O)COc1ccccc1 (configuration not stated) | -1.66%
COc1ccccc1C(=O)OCC(=O)Nc1cccc(S(=O)(=O)NC2=NCCCCC2)c1 | -2.64%

Structure (SMILES) | protection from apoptosis
CCOC(=O)c1ccc(NC(=O)Cn2nnc(-c3ccc(C)cc3)n2)cc1 | 3.31%
Cc1ccc(/C=C/C(=O)OCC(=O)NCc2ccc(Cl)cc2)o1 | 0.631%
C/C(N)=C(/C#N)C(=O)COC(=O)c1cc(-c2cccc(Br)c2)nc2ccccc12 | -5.26%
COc1ccc(CC(=O)Nc2nc(-c3ccc(F)c(F)c3)cs2)cc1OC | 97.5% (active)
Cc1cc(N2CCCC2)ccc1NC(=O)COc1ccc(Cl)cc1 | -16.4%
Cc1ccc(C)c(S(=O)(=O)N2CCN(c3ncnc4sccc34)CC2)c1 | 112% (active)
O=S(=O)([N-]c1nc2ccccc2nc1-[n+]1ccc(Cc2ccccc2)cc1)c1ccc(Br)s1 | 118% (active)
C#CCOCCOCCOCCNc1nc(N2CCN(C(=O)[C@H](CCCN=C(N)N)n3cc(C(N)[C@@H](C)CC)nn3)CC2)nc(N2CCN(C(=O)[C@H](CO)n3cc([C@@H](N)C(C)C)nn3)CC2)n1 (some centres not stated) | -10.4%
Cc1cc(C(=O)NC2CCCc3c2cnn3-c2cccc(C)c2C)c(C)o1 (configuration not stated) | 41.6%
Cc1nc(Cl)cc(N/N=C/c2ccccc2)n1 | 0.482%
CCN(CC)CCOc1ccc2c(c1)C(=NNC(=O)c1ccccn1)c1cc(OCCN(CC)CC)ccc1-2 | 107% (active)
COc1ccc(Nc2ccc([N+](=O)[O-])cn2)cn1 | -4.41%
O=C(c1ccccc1)N1CCN(c2ccc([N+](=O)[O-])c(NCc3ccco3)c2)CC1 | 13.2%
Cc1cccc(NC(=S)Nc2ccc(Cl)c(Cl)c2)c1 | 2.17%
Cc1cc(C)nc(N/N=C/c2ccncc2)n1 | -0.736%
Cc1ccc(/C=C/C(=O)Nc2ccc([N+](=O)[O-])c(NC(=O)/C=C/c3ccc(C)o3)c2)o1 | 2.69%
CC(C)(C)NS(=O)(=O)NC(=O)C1=C(N2CCCC2)COC1=O | -7.92%
CCCN(CC(=O)Nc1ccccc1C)C(=O)c1ccc2[nH]c3c(c2c1)CC(C)CC3 (configuration not stated) | 8.11%
COc1ccc(NS(=O)(=O)c2cc(NC(=O)c3ccc(S(=O)(=O)N(C)C)cc3)ccc2N2CCOCC2)cc1 | 5.26%

Structure (SMILES) | protection from apoptosis
O=C(Nc1cccc(S(=O)(=O)NC2=NCCC2)c1)c1ccc(F)cc1F | -5.38%
CS(=O)(=O)c1ccc2nc(NC(=O)c3ccc(N4CCCC4=O)cc3)sc2c1 | 2.56%
CC1CCCC(C)N1C(=O)COC(=O)COc1ccccc1C#N (configuration not stated) | -0.693%
O=C(/C=C/c1cccc([N+](=O)[O-])c1)N1CCN(Cc2ccccc2)CC1 | -1.33%
C/C(=N\NC(=O)c1ccoc1C)c1ccccc1O | 79.7% (active)
Cc1ccc(-c2nn(-c3ccccc3)cc2C(=O)Nc2cccc(S(=O)(=O)N3CCOCC3)c2)cc1 | 1.74%
COc1ccc(Cc2nc(-c3ccccn3)no2)cc1OC | 4.66%
CCCc1nnc(SCC(=O)Nc2ccc(C(=O)OCC)cc2)o1 | 1.98%
COc1cc(OC)cc(C(=O)N[C@H](C(=O)NNC(=O)c2ccc(Br)cc2)C(C)C)c1 | -4.34%
COc1cc(OC)c(N2CC(C(=O)Nc3cc(Cl)ccc3N3CCOCC3)CC2=O)cc1Cl (configuration not stated) | 26.3%
Cc1nc2ccccc2cc1OCc1ccc(F)cc1 | 95.4% (active)
COc1cccc(OCCCN2CCCCCC2)c1 | -3.45%
O=C(COc1ccc([N+](=O)[O-])cc1Cl)Nc1ccc2[nH]c(=O)[nH]c2c1 | -0.613%
CCNc1nc(-c2cc3ccccc3o2)cs1 | -12.4%
S=c1[nH]nc(NCCc2ccccc2)s1 | -4.61%
Cc1cc(-c2n[nH]c(=S)n2/N=C/C(Br)=C/c2ccccc2)n[nH]1 | 84.8% (active)
CN(CC(=O)Nc1ccc(C(N)=O)cc1)S(=O)(=O)c1ccc2c(c1)OCCO2 | -4.98%
COc1ccc(/C=N/Nc2cc(N3CCOCC3)nc(C)n2)c(OC)c1 | -0.288%
COc1ccc(C(=O)NCC(=O)N/N=C/c2ccc([N+](=O)[O-])o2)cc1OC | -11.1%
